Test results as given in publication PMC12440807.

The substances below were run against Transcription elongation factor SPT6 (UniProt Q7KZ85) (assay: cross-link between two proteins; cross-linking mass spectrometry).

Listed as a hit, yes:
Transcription elongation factor SPT5, O00267
Transcription elongation factor SPT4, P63272
DNA-directed RNA polymerase II subunit RPB7, P62487
